From ChEMBL document CHEMBL2218924, “A broad activity screen in support of a chemogenomic map for kinase signalling research and drug discovery” (Biochem J, 2013)

Molecular target: RAF proto-oncogene serine/threonine-protein kinase (Homo sapiens) (UniProt P04049)
Settings: at 10 µM

Sequence of RAF proto-oncogene serine/threonine-protein kinase (Homo sapiens) (P04049 whole entry): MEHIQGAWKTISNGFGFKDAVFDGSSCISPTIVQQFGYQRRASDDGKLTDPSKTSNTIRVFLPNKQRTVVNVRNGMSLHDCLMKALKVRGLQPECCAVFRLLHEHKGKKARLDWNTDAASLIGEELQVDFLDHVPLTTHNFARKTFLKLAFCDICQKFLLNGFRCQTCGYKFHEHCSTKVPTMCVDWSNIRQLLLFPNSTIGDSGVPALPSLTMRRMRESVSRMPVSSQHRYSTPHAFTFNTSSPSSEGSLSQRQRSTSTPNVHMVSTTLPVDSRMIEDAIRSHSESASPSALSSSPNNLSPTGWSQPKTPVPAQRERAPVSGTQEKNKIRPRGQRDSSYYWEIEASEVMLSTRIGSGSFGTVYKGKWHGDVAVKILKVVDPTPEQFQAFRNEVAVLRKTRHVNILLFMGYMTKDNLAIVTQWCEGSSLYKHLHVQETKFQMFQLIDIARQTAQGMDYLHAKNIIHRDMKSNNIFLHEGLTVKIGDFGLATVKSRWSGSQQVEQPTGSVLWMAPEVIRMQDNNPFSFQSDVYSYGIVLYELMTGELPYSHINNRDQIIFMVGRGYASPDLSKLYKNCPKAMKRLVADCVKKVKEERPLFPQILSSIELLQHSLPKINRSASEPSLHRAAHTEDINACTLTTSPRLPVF

Structure (SMILES)	residual activity
CC(C)(C)c1cc(C=C(C#N)C#N)cc(Br)c1O	70%
Oc1ccc(-c2nc(-c3ccc(F)cc3)c(-c3ccncc3)[nH]2)cc1	1%
CN[C@@H]1C[C@H]2O[C@@](C)([C@@H]1OC)n1c3ccccc3c3c4c(c5c6ccccc6n2c5c31)C(=O)NC4	99%
